In PubChem BioAssay (EPA / NIEHS):
“And” between values parts separate entries of the source, which are not always exact repeats. Identical values can stand only once. Results filed as inconclusive are left out. Where a structure was tested more than once in an assay, its records may differ in their call. The source made the active and inactive calls. The calls were made as follows, unless noted: active = hit-call score of the fitted dose curve at least 0.9, where 1 is the maximum; inactive = score below 0.9.

Experiments:
[1] = tested on: IYD (gene 389434); assay: CCTE_GLTED_hIYD: CCTE's human Iodotyrosine Deiodinase (xIYD) Inhibition Assay, Great Lakes Toxicology and Ecology Division (GLTED) Lab (AID 2284317; active = hit-call score of the fitted dose curve at least 0.9, where 1 is the maximum;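 also: cell-free human IYD enzyme made in baculovirus insect cells; iodide freed from monoiodotyrosine measured by cerium arsenite color change at 420 nm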)
In short: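 Deiodination of MIT by insect-cell-produced human IYD is measured after a 3 h incubation with test chemical. Free iodide passes through a Dowex column and accelerates Sandell-Kolthoff Ce4+ reduction, read at 420 nm; run in triplicate.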

[2] = CCTE_Deisenroth_5AR_NBTE_donor: CCTE's 5alpha-reductase NanoBRET Target Engagement Assay […], Deisenroth Lab (AID 2284319); conditions: actives raise or lower the signal
In short: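 Donor NanoLuc luminescence at 460-20 nm is the read-out, serving artifact detection. Transiently expressed SRD5A2-NanoLuc in HEK293T; 5 h total chemical exposure, testosterone tracer added for the final 2 h; fitting bidirectional relative to DMSO baseline.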

[3] = CCTE_Deisenroth_5AR_NBTE_acceptor: CCTE's 5alpha-reductase NanoBRET Target Engagement Assay - Autofluorescence Screen, Deisenroth Lab (AID 2284321); conditions: actives raise or lower the signal;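 also: compound fluorescence in the acceptor channel under 460 nm excitation flags autofluorescence artifacts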
In short: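 Autofluorescence check: ToxCast chemicals, nominal 100 uM, excitation 460 nm, n=3 runs. Acceptor fluorescence endpoint, bidirectional fit relative to DMSO. Parent assay in HEK293T, 5 h post-dose.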

[4] = tested on: SRD5A2 (gene 6716); assay: CCTE_Deisenroth_5AR_NBTE_ratio: CCTE's 5alpha-reductase NanoBRET Target Engagement Assay - Ratio, Deisenroth Lab (AID 2284322); conditions: actives raise or lower the signal
In short: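 HEK293T cells transiently expressing an SRD5A2-NanoLuc fusion (20 h post-transfection) were exposed to test chemical (10 nM - 29.9 uM, 8 points) for 3 h, then testosterone tracer for a further 2 h. Acceptor/donor BRET ratio was fitted bidirectionally against DMSO baseline.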

[5] = IUF_NPC2-5_viability_120hr: Viability Assessment at 120 hours in the Leibniz Research Institute for Environmental Medicine (IUF) Neural Progenitor Cell Migration and Differentiation Assay (NPC2-5) (AID 2284312)
In short: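 Alamar blue resorufin fluorescence read after 5 days of differentiation, with compound present from day 0 and replenished at day 3. Primary hNPC spheres on laminin-coated plates, 37C; seven concentrations plus solvent control, fitted against DMSO.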

[6] = CCTE_Mundy_HCI_iCellGluta_NOG_NeuriteLength: CCTE's Neurite Outgrowth Assay in iCellGluta cells for Neurite Length, Mundy Lab (AID 2284318; active = hit-call score of the fitted dose curve at least 0.9, where 1 is the maximum)
Description: CCTE_Mundy_HCI_iCellGluta_NOG is a multiplexed, cell-based-readout assay that uses iCell GlutaNeurons from FUJIFILM Cellular Dynamics, Inc. (FCDI), human glutamatergic enriched neurons derived from induced pluripotent stem (iPS) cells, with measurements taken at 50.33 hours after chemical dosing in a microplate: 96-well plate.CCTE_Mundy_HCI_iCellGluta_NOG_NeuriteLength is one of four components of the CCTE_Mundy_HCI_iCellGluta_NOG assay. It measures neurite outgrowth related to neurite length using High Content Imaging of fluorescently labelled markers.Data from the assay component CCTE_Mundy_HCI_iCellGluta_NOG_NeuriteLength was analyzed at the endpoint CCTE_Mundy_HCI_iCellGluta_NOG_NeuriteLength in the positive analysis fitting direction relative to DMSO as the negative control and baseline of activity. Using a type of morphology reporter, loss-of-signal activity can be used to understand developmental effects.
Exposure starts 2 hours post-plating by adding 10 ul of the working solution to 90 ul of media in the wells for a 1/10 dilution. Forty-eight hours after chemical treatment cells are fixed by direct addition of 100 ul of warm (37C) Dulbecco's phosphate buffered saline (DPBS) fixative solution containing 8% paraformaldehyde, 8% sucrose, and 0.1% of 3 mg/ml Hoechst 33342 into each well. Primary antibodies are prepared by dilution in Immunocytochemical Staining Buffer (ISB), 10X Dulbecco's PBS, 0.1% Saponin, 5% Bovine Serum Albumin, 0.5% NaN3 (Sodium Azide) and betaIII-tubulin (rabbit anti-betaIII-tubulin, 1:800) followed by Alexa Fluor-488 secondary (1:500) to label neuronal cell bodies and neurites. A Cellomics ArrayScan VTi HCS Reader is used for automated image acquisition and analysis of neurite outgrowth.

[7] = VALA_TUBIPS_Agonist_TubuleLength: VALA Sciences human iPS-derived Endothelial Tubule Formation (TUBIPS) Agonism Assay (AID 2284311; active = hit-call score of the fitted dose curve at least 0.9, where 1 is the maximum)
In short: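 Agonist-mode readout is the gain in imaged tubule length versus DMSO baseline. It was measured by fluorescence high-content imaging 72 h after dosing human iPSC-derived endothelial cells.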

[8] = VALA_TUBIPS_Antagonist_TubuleLength: VALA Sciences human iPS-derived Endothelial Tubule Formation (TUBIPS) Antagonist Assay (AID 2284313; active = hit-call score of the fitted dose curve at least 0.9, where 1 is the maximum)
In short: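 Tubule length was quantified by high-content imaging of CD31- and nuclear-stained cells, with 0.1% DMSO as neutral and 100 uM suramin as inhibition control. Compounds were applied for 3 days, in 10 ng/ml VEGF, to cultures pre-grown 3 days.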

[9] = VALA_MIGHUV2_Bcatenin: VALA Sciences human Umbilical Vein Endothelial Cell Migration (MIGHUV) Assay, Nuclear Translocation of beta-Catenin after Recovery (AID 2284315; active = hit-call score of the fitted dose curve at least 0.9, where 1 is the maximum)
In short: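 Nuclear beta-catenin imaged by immunofluorescence with Hoechst counterstain in fixed HUVEC, 24 h after scratch wounding and chemical addition. Six-point concentration-response in triplicate; activity scored as signal increase over 0.1% DMSO vehicle.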

[10] = VALA_MIGHUV2_WoundArea: VALA Sciences human Umbilical Vein Endothelial Cell Migration (MIGHUV) Assay, Area of Scratch Wound after Recovery (AID 2284316; active = hit-call score of the fitted dose curve at least 0.9, where 1 is the maximum)
In short: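 Wound-area endpoint read by fluorescence imaging of Hoechst-stained nuclei after a 24 h recovery period following scratch of HUVEC monolayers (9000 cells/well). Chemicals dosed within 30 min post-scratch, triplicate 6-point series, 0.1% DMSO vehicle; Cytochalasin D positive control.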

Question: With `O=C(CCl)Nc1ccccc1` as the compound, how does the outcome [1] read?
Answer: The outcome was “inactive”.

Question: Which AC50 [2] does the source give for `CCC[CH2][Sn]([Cl])([Cl])[CH2]CCC` here?
Answer: The AC50 was 4.46 µM (active).

Question: What about the AC50 [3] of the same compound?
Answer: The AC50 was 5.59 µM (active).

Question: What about the AC50 [4] of the same compound?
Answer: Its AC50 is 13 µM (active).

Question: Which results are given for `O=c1nc(O)n(Cl)c(=O)n1Cl`?
Answer: outcome [2]: inactive; outcome [3]: inactive; outcome [4]: inactive

Question: With `Nc1ccc(N)cc1` as the compound, how does the outcome [1] read?
Answer: Its outcome is “inactive”.

Question: For `O=S1OC[C@@H]2[C@H](CO1)[C@]1(Cl)C(Cl)=C(Cl)[C@@]2(Cl)C1(Cl)Cl` (some centres not stated), which outcome [5] is on record?
Answer: Its outcome is “inactive”.

Question: Which outcome [5] does the source give for `Cc1ccccc1OP(=O)(Oc1ccccc1C)Oc1ccccc1C` here?
Answer: The outcome was “inactive”.

Question: And the AC50 [6]?
Answer: Its AC50 is 8.67 µM (active).

Question: What does the source list for `OC(Cc1ccccc1Cl)(Cn1[nH]cnc1=S)C1(Cl)CC1` (configuration not stated)?
Answer: AC50 [5]: 35.8 µM (active); outcome [6]: inactive

Question: Which AC50 [1] does the source give for `CCCCCCCCCCCCOS(=O)(=O)O` here?
Answer: The AC50 was 62.8 µM (active) and 56.8 µM (active).

Question: With `CC(C)[C@@H](Nc1ccc(C(F)(F)F)cc1Cl)C(=O)OC(C#N)c1cccc(Oc2ccccc2)c1` (some centres not stated) as the compound, how does the outcome [5] read?
Answer: Its outcome is “inactive”.

Question: What about the outcome [6] of the same compound?
Answer: Its outcome is “inactive”.

Question: Which outcome [1] does the source give for `Oc1cc(Cl)c(Cl)cc1Cl` here?
Answer: Its outcome is “inactive”.

Question: With `O=c1[nH]c(=O)n(Cl)c(=O)n1Cl` as the compound, how does the outcome [2] read?
Answer: The outcome was “inactive”.

Question: What about the outcome [3] of the same compound?
Answer: The outcome was “inactive”.

Question: And the outcome [4]?
Answer: Its outcome is “inactive”.

Question: For `CC1(C)[C@H](C(=O)O[C@H](C#N)c2cccc(Oc3ccccc3)c2)[C@@H]1/C=C(\Cl)C(F)(F)F`, which outcome [5] is on record?
Answer: The outcome was “inactive”.

Question: And the outcome [6]?
Answer: Its outcome is “inactive”.

Question: With `Nc1ncn[nH]1` as the compound, how does the outcome [7] read?
Answer: Its outcome is “inactive”.

Question: What about the outcome [8] of the same compound?
Answer: The outcome was “inactive”.

Question: What about the outcome [9] of the same compound?
Answer: The outcome was “inactive”.

Question: And the outcome [10]?
Answer: The outcome was “inactive”.

Question: What does the source list for `CC(=Cc1ccccc1)[N+](=O)[O-]`?
Answer: outcome [2]: inactive; outcome [3]: inactive; outcome [4]: inactive

Question: With `O=C(Nc1ccc(Br)cc1)c1cc(Br)cc(Br)c1O` as the compound, how does the AC50 [1] read?
Answer: The AC50 was 118 µM (active) and 100 µM (active).

Question: And the outcome [1]?
Answer: Its outcome is “inactive”.

Question: Which outcome [5] does the source give for `CS(=O)(=O)c1ccc(C(=O)C2C(=O)CCCC2=O)c(Cl)c1COCC(F)(F)F` here?
Answer: The outcome was “inactive”.

Question: And the AC50 [6]?
Answer: Its AC50 is 25 µM (active).

Question: For `O=[N+]([O-])c1ccccc1O`, which outcome [2] is on record?
Answer: Its outcome is “inactive”.

Question: What about the outcome [3] of the same compound?
Answer: Its outcome is “inactive”.

Question: What about the AC50 [4] of the same compound?
Answer: The AC50 was 50 µM (active).

Question: With `N#CCCC(Br)(C#N)CBr` (configuration not stated) as the compound, how does the AC50 [2] read?
Answer: Its AC50 is 62.1 µM (active).

Question: And the AC50 [3]?
Answer: Its AC50 is 54.4 µM (active).

Question: What about the AC50 [4] of the same compound?
Answer: Its AC50 is 69.9 µM (active).

Question: With `CCCCCCCCCCCCc1cccc(S(=O)(=O)O)c1` as the compound, how does the AC50 [1] read?
Answer: Its AC50 is 89.9 µM (active).

Question: With `CCOP(=S)(OCC)O/N=C(\C#N)c1ccccc1` as the compound, how does the outcome [2] read?
Answer: Its outcome is “inactive”.

Question: What about the outcome [3] of the same compound?
Answer: Its outcome is “inactive”.

Question: What about the AC50 [4] of the same compound?
Answer: Its AC50 is 20.1 µM (active).

Question: With `CNC(=O)CSP(=O)(OC)OC` as the compound, how does the outcome [5] read?
Answer: Its outcome is “inactive”.

Question: Which outcome [5] does the source give for `CCOCn1c(-c2ccc(Cl)cc2)c(C#N)c(Br)c1C(F)(F)F` here?
Answer: The outcome was “inactive”.

Question: And the AC50 [6]?
Answer: The AC50 was 14.1 µM (active).

Question: Which outcome [5] does the source give for `Cc1cc(C(F)(C(F)(F)F)C(F)(F)F)ccc1NC(=O)c1cccc(I)c1C(=O)NC(C)(C)CS(C)(=O)=O` here?
Answer: Its outcome is “inactive”.

Question: And the outcome [6]?
Answer: The outcome was “inactive”.

Question: For `O=S1(=O)OC(c2cc(Br)c(O)c(Br)c2)(c2cc(Br)c(O)c(Br)c2)c2ccccc21`, which AC50 [1] is on record?
Answer: The AC50 was 117 µM (active).

Question: What about the outcome [2] of the same compound?
Answer: The outcome was “inactive”.

Question: What about the outcome [3] of the same compound?
Answer: The outcome was “inactive”.

Question: What about the AC50 [4] of the same compound?
Answer: The AC50 was 4.66 µM (active).
